High-throughput results: PubChem BioAssay, Broad Institute
C diff HTS = C. difficile growth inhibitors, primary screen, HTS. 86,000 compounds, 0.25% hits. Clostridium difficile clinical isolate growth, OD600, 24 h; active compounds read low. growth activity, negative = inhibition, % at 16 µg/mL (by protocol);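 active = mean growth activity at or below -80% and every replicate also at or below -80%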;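 also: 0% = DMSO wells and -100% = levofloxacin 16 µg/mL wells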
Pf Dd2 growth = P. falciparum Dd2 growth inhibitors, primary screen, SYBR Green fluorescence, single dose replicates; 72 h; active compounds read low; activity change, % at 10 µM; 94,000 compounds, 2.3% hits; AID 1159554, 2015; in the data active = activity change below about -80%
* hit, by the source's call; ? = inconclusive; · = not tested or not shown; ! = not confirmed by another sample. An excerpt weighted towards active compounds, which were near 2.3% of everything screened.

SMILES | C diff HTS | Pf Dd2 growth
C[C@H](CO)N1C[C@H](C)[C@H](CN(C)S(=O)(=O)c2ccc(F)cc2)OCCCC[C@H](C)Oc2ccc(NC(=O)Nc3ccc(C(F)(F)F)cc3)cc2C1=O | · | -31.3
COc1ccc2c3c([nH]c2c1)[C@H](CO)N(Cc1cccc(Cl)c1)CC31CCN(C(C)=O)CC1 | -0.6 | -89.1*
COc1ccccc1-c1ccc2c(c1)O[C@@H](CN(C)S(=O)(=O)c1ccccc1)[C@@H](C)CN([C@H](C)CO)S2(=O)=O | 14.2 | -51.2
CCNC(=O)Nc1ccc2c(c1)C(=O)N(C)[C@@H]1CC[C@H](CC(=O)NCCN3CCCC3)O[C@H]1CO2 | -3.8 | -9.8
C[C@@H]1CCCCO[C@H](CN(C)CC2CCCCC2)[C@H](C)CN([C@@H](C)CO)C(=O)c2cc(NC(=O)NC3CCCCC3)ccc2O1 | · | -53.2
C[C@@H]1CN([C@H](C)CO)C(=O)c2c(c3ccccc3n2C)-c2ccccc2CO[C@H]1CN(C)C(=O)Nc1ccccc1C(F)(F)F | 19.4 | -44.7
CCCNC[C@H]1[C@@H](c2ccc(C3=CCCCC3)cc2)[C@@H](CO)N1C(=O)C1CCC1 | 6.6 | -83.3*
CCCC#Cc1ccc2c(c1)O[C@H](CN(C)C(=O)c1ccccc1F)[C@H](C)CN([C@H](C)CO)S2(=O)=O | 16.7 | -80.7*
C[C@H](CO)N1C[C@H](C)[C@@H](CN(C)Cc2ccc(C(=O)Nc3ccccc3N)cc2)Oc2ccc(NS(=O)(=O)c3ccc(F)cc3)cc2CC1=O | -1.4 | ?
N#C[C@H]1[C@@H](c2ccc(C#CC3CCCC3)cc2)[C@@H](CO)N1S(=O)(=O)Cc1ccccc1 | -13.4 | -88.9*
C[C@H](CO)N1C[C@H](C)[C@H](CN(C)C(=O)CC2CC2)Oc2ncc(-c3ccc(C#N)cc3)cc2C1=O | 2.3 | 10.5
O=C(c1cccnc1)N1CC(=O)N2[C@@H](CO)[C@H](c3ccc(-c4cccnc4)cc3)[C@@H]2C1 | -3.9 | 36.8
CO[C@@H]1CN(C)C(=O)c2ccc(NC(=O)NC(C)C)cc2OC[C@@H](C)N(Cc2ccccc2)C[C@H]1C | -8.3 | -85.0*
C[C@@H]1CCCCO[C@H](CN(C)S(=O)(=O)c2ccc(F)cc2)[C@@H](C)CN([C@@H](C)CO)C(=O)c2cc(NC(=O)Nc3ccc(C(F)(F)F)cc3)ccc2O1 | · | -84.5*
C[C@@H]1CCCCO[C@@H](CN(C)C(=O)Nc2ccccc2)[C@H](C)CN([C@H](C)CO)C(=O)c2cc(NC(=O)c3ccccc3)ccc2O1 | · | -62.3
COc1ccc(S(=O)(=O)N[C@@H]2CC[C@H](CCn3cc(-c4ccccc4F)nn3)O[C@@H]2CO)cc1 | -0.8 | -92.1*
C[C@@H]1CN([C@@H](C)CO)C(=O)c2cc(NC(=O)C3CC3)ccc2O[C@@H]1CN(C)S(=O)(=O)c1ccc(F)cc1 | 2.4 | 13.9
COc1ccc(NC(=O)Nc2ccc3c(c2)CC(=O)N([C@@H](C)CO)C[C@@H](C)[C@H](CN(C)CC2CC2)O3)cc1 | -3.1 | -40.7
CNC[C@H]1Oc2ncc(-c3ccc(OC)cc3)cc2C(=O)N([C@@H](C)CO)C[C@@H]1C | · | -42.7
COc1ccc2c3c([nH]c2c1)[C@@H](CO)N(Cc1cccc(F)c1)CC31CN(Cc2ccccn2)C1 | -0.3 | ?
OC[C@@H]1[C@H](c2ccc(C3=CCCC3)cc2)[C@@H](CNC2CCCC2)N1CC1CC1 | 41.6 | -90.7*
C[C@H](CO)N1C[C@H](C)[C@H](CN(C)Cc2ccc(C(=O)Nc3ccccc3N)cc2)Oc2ccc(NS(=O)(=O)c3ccccc3)cc2CC1=O | -10.9 | -85.5*
CCCNC[C@@H]1[C@@H](c2ccc(C3=CCCCC3)cc2)[C@@H](CO)N1C(=O)C1CCC1 | 8.9 | -72.9
CO[C@@H]1CN(C)C(=O)c2cc(NC(=O)Nc3ccc(Cl)cc3)ccc2OC[C@H](C)NC[C@H]1C | -0.3 | -7.3
C[C@@H]1CN([C@H](C)CO)C(=O)c2cccc(NC(=O)c3cnccn3)c2O[C@@H]1CN(C)Cc1ccc(C(=O)O)cc1 | 0.9 | 4.4
SMILES | C diff HTS | Pf Dd2 growth
C[C@@H]1CCCCO[C@H](CN(C)S(=O)(=O)c2ccc(Cl)cc2)[C@H](C)CN([C@@H](C)CO)C(=O)c2cc(NC(=O)Nc3cccc4ccccc34)ccc2O1 | 0.6 | -79.5
C[C@@H]1CN([C@@H](C)CO)C(=O)Cc2cc(NS(=O)(=O)c3ccc(F)cc3)ccc2O[C@H]1CN(C)Cc1ccc(C(=O)Nc2ccccc2N)cc1 | 1.0 | -61.4
CCCC#Cc1ccc([C@H]2[C@@H](CO)N(C(=O)C3CCCCC3)[C@H]2C#N)cc1 | -5.0 | -85.6*
C[C@@H]1CN([C@H](C)CO)S(=O)(=O)c2ccc(-c3ccncc3)cc2O[C@@H]1CN(C)CC1CC1 | -4.1 | -25.8
COc1ccc2c3c([nH]c2c1)[C@H](CO)N(C(=O)C1CCC1)CC31CCN(Cc2nccs2)CC1 | -4.8 | -74.7
COc1ccc2c3c(n(C)c2c1)[C@H](CO)N(C(=O)c1cccnc1)CC31CCN(S(C)(=O)=O)CC1 | -1.3 | -18.6
COc1ccccc1CN1[C@@H]2CN(C(=O)C3CCCCC3)c3ccccc3[C@@H]2[C@@H]1CO | 3.1 | -27.7
Cc1ccc(S(=O)(=O)N(C)C[C@@H]2Oc3ccc(NC(=O)C4CC4)cc3CC(=O)N([C@@H](C)CO)C[C@@H]2C)cc1 | 3.1 | -19.0
C[C@@H]1CN([C@@H](C)CO)C(=O)c2cc(NC(=O)CCC(F)(F)F)ccc2O[C@@H](C)CCCCO[C@@H]1CN(C)S(=O)(=O)c1ccc(Cl)cc1 | -7.4 | -85.6*
Cc1ccccc1-c1ccc(C2[C@@H]3CN(Cc4ccc5c(c4)OCO5)C[C@H]2N3)cc1 (stereo partly drawn) | -94.4* | -6.6
CCC(=O)N(C)C[C@@H]1Oc2ncc(-c3ccc(C#N)cc3)cc2C(=O)N([C@@H](C)CO)C[C@@H]1C | 2.1 | 6.6
COc1ccc(S(=O)(=O)Nc2ccc3c(c2)C(=O)N([C@@H](C)CO)C[C@H](C)[C@H](CN(C)S(=O)(=O)c2ccc(OC)cc2)OCCCC[C@@H](C)O3)cc1 | -3.5 | -65.3
C[C@H]1CN([C@@H](C)CO)C(=O)c2cc(NC(=O)c3ccncc3)ccc2O[C@@H]1CN(C)Cc1ccc(C(=O)Nc2ccccc2N)cc1 | 4.8 | -86.0*
Cc1ccc(S(=O)(=O)N(C)C[C@H]2OCCCC[C@H](C)Oc3ccc(NC(=O)Nc4ccccc4)cc3C(=O)N([C@H](C)CO)C[C@@H]2C)cc1 | 3.2 | -70.9
COCC(=O)Nc1ccc2c(c1)OC[C@@H](C)N(C(=O)c1ccccc1F)C[C@@H](C)[C@@H](OC)CN(C)C2=O | -4.3 | -18.5
C[C@@H]1CCCCO[C@@H](CN(C)S(=O)(=O)c2ccc(Cl)cc2)[C@@H](C)CN([C@H](C)CO)C(=O)c2cc(NC(=O)Nc3ccc(C(F)(F)F)cc3)ccc2O1 | 18.7 | -85.6*
COc1ccc(NC(=O)Nc2ccc3c(c2)CC(=O)N([C@@H](C)CO)C[C@@H](C)[C@@H](CN(C)CC2CCCCC2)O3)cc1 | -11.3 | -28.5
CN(C)Cc1cn(CC[C@H]2CC[C@H](NS(=O)(=O)c3ccc(-c4ccccc4)cc3)[C@H](CO)O2)nn1 | · | 9.8
COc1ccc2c3c([nH]c2c1)[C@@H](CO)N(Cc1ccncc1)CC31CN(Cc2ccc(-c3ccccn3)cc2)C1 | 4.3 | ?
Cc1ccccc1S(=O)(=O)N1CC(=O)N2[C@H](CO)[C@H](c3ccc(C#CC4CC4)cc3)[C@H]2C1 | -14.2 | -28.1
O=C([C@H]1[C@H](CO)[C@H]2Cn3c(cccc3=O)[C@@H]1N2)N1CCc2ccccc2C1 | 6.9 | ·
CC(=O)N1CCCCN2[C@@H](CO)[C@H](c3ccc(-c4cccc(C)c4)cc3)[C@@H]2C1 | -0.6 | 25.3
